Assay results from PubChem BioAssay (NCI).
Values joined by “and” are separate entries in the source; they are usually repeats but may differ in a detail not shown here. Equal values may be shown once. About 83,000 compounds went through this panel and 20% of them were active in at least one assay; those are over-represented in the sample as a whole.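 Values shown are percent growth following 48 h exposure of cells in 96-well plates to a single concentration of compound; below 10 was considered active.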 Active and inactive are the calls of the source.

What was measured:
Assay in all cases: NCI-60 one-dose screen, 48 h (100 = growth as untreated, 0 = no growth, -100 = all killed)
Settings in all cases: 10 µM unless noted
[1] = system: OVCAR-8 ovarian
[2] = system: OVCAR-5 ovarian
[3] = system: OVCAR-4 ovarian
[4] = system: SK-OV-3 ovarian
[5] = system: OVCAR-3 ovarian
[6] = system: HS 578T breast
[7] = system: NCI/ADR-RES ovarian
[8] = system: T-47D breast
[9] = system: BT-549 breast
[10] = system: MDA-MB-435 melanoma
[11] = system: SW-620 colon
[12] = system: MCF7 breast
[13] = system: HCT-116 colon
[14] = system: HCC-2998 colon
[15] = system: KM12 colon
[16] = system: RPMI-8226 leukemia
[17] = system: IGROV1 ovarian

Measured: growth

Cc1ccc2cccc([N+](=O)[O-])c2n1
inactive: [1] 101% and 108% | [2] 104% and 101% | [3] 128% and 103% | [4] 102% and 100% | [5] 111% and 110% | [6] 111% and 109% | [7] 113% and 102% | [8] 97.4% and 97.8% | [9] 121% and 93.5% | [10] 110% and 108% | [11] 119% and 103% | [12] 105% and 95.7% | [13] 114% and 97.7% | [14] 102% and 103% | [15] 111% and 107%

COC(=O)c1nc(=S)[nH]c(C(=O)OC)c1C(=O)c1ccccc1
inactive: [16] 107% | [1] 110% | [2] 106% | [3] 106% | [4] 111% | [17] 101% | [5] 112% | [6] 99% | [7] 108% | [8] 107% | [9] 124% | [10] 107% | [11] 108% | [12] 94.2% | [13] 126% | [14] 116% | [15] 114%

O=C1C=CC[C@H](/C=C/c2ccccc2)O1
-35.5% (active) and 15.7% (inactive): [17]
24.9% (inactive) and 4.24% (active): [9]
17.5% (inactive) and 4.07% (active): [10]
132% (inactive) and 7.79% (active): [4]
inactive: [1] 21.2% and 14.4% | [2] 57.6% and 54.9% | [3] 36% and 33.6% | [6] 25.4% and 19.5% | [7] 34% and 28.9% | [14] 26.1% and 32.3% | [15] 43.1% and 35.6%
active: [5] 1.02% and -41.3% | [12] 0.837% and 1.92% | [13] 5.79% and -18.5%
67.9% (inactive) and 9.64% (active): [8]
16.4% (inactive) and -39.2% (active): [11]

CCc1ccccc1-n1[nH]c(C)c(C=N)c1=O
inactive: [16] 107% | [1] 118% | [2] 110% | [3] 114% | [4] 119% | [17] 112% | [5] 124% | [6] 99.2% | [7] 106% | [8] 126% | [9] 108% | [10] 104% | [11] 106% | [12] 94.1% | [13] 120% | [14] 118% | [15] 102%

CC(=O)Nc1ccc2oc(=O)ccc2c1
inactive: [16] 104% | [1] 106% | [2] 102% | [3] 106% | [4] 102% | [17] 105% | [5] 110% | [6] 109% | [7] 116% | [8] 85.3% | [9] 89.8% | [10] 105% | [11] 107% | [12] 110% | [13] 86.5% | [14] 110% | [15] 100%

Cc1cccc(Cl)c1N
inactive: [16] 120% | [1] 96.1% | [2] 110% | [3] 117% | [4] 113% | [17] 153% | [5] 117% | [6] 87.6% | [7] 101% | [8] 110% | [9] 111% | [10] 95.7% | [11] 96.9% | [13] 113% | [14] 102% | [15] 110%

O=C(O)c1cc(=O)[nH]c(=O)[nH]1
107% (inactive) and -33.1% (active): [7]
inactive: [16] 98.2% and 71.6% | [1] 102% and 76.4% | [3] 107% and 101% | [4] 104% and 112% | [17] 103% | [5] 114% and 112% | [6] 107% and 94.8% | [10] 96.7% and 113% | [11] 111% and 103% | [12] 98.7% | [13] 107% | [14] 99.3% | [15] 106% and 99.6%
101% (inactive) and -23.6% (active): [2]
